Data from ChEMBL document CHEMBL1201862, “PubChem BioAssay data set” (2004).
Among all 400,000 compounds or so, about 2,100 (0.53%) were called active. Another 14% or so got no clear call; they are omitted. No rule for the calls is given here. Only a selection was taken, and actives are over-represented in it overall.

Biological target: Ataxin-2 (Homo sapiens) (UniProt Q99700)
Test: qHTS for Inhibitors of ATXN expression.
Type: functional

Sequence of Ataxin-2 (Homo sapiens) (Q99700 whole entry): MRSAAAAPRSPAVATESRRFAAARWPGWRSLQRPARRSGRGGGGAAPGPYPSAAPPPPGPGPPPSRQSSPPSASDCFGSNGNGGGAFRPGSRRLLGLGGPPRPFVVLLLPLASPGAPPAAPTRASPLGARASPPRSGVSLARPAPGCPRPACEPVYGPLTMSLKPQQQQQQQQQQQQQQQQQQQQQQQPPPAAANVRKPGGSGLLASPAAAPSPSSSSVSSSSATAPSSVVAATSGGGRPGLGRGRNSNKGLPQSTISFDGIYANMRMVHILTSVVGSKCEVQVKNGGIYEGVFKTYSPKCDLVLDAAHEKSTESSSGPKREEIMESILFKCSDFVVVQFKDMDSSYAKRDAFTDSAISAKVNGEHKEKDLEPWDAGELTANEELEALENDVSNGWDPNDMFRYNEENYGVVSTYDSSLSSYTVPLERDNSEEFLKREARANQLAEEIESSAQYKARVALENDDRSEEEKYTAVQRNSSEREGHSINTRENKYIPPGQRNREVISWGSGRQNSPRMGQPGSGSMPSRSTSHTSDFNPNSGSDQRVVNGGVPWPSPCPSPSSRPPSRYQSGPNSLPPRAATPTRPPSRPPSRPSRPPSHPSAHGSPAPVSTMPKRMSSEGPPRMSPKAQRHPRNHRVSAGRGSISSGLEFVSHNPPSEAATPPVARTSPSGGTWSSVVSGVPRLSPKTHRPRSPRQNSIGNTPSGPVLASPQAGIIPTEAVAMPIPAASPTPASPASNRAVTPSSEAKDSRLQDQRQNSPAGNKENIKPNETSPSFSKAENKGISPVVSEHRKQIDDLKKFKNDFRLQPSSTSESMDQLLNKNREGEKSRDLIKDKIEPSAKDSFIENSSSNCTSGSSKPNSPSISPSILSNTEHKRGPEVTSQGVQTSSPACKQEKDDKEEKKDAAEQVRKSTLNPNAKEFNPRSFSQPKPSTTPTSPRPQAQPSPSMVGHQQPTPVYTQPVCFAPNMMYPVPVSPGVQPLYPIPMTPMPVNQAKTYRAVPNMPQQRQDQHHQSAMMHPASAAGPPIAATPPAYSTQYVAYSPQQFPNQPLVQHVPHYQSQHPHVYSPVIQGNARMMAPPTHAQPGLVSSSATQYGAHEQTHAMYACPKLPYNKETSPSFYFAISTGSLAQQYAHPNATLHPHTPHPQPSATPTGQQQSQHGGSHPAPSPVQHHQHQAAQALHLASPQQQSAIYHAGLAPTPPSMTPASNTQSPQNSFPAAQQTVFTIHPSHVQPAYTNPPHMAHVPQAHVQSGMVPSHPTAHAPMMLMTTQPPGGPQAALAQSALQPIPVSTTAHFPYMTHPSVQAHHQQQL

SMILES | Potency
CCn1c(=N)c(C(=O)NC2CCCCC2)cc2c(=O)n3cccc(C)c3nc21 | inactive
CN(Cc1ccccc1)C(NC(=O)c1ccco1)C(Cl)(Cl)Cl (centres undefined) | inactive
O=C(O)c1cccc(Nc2nc(-c3cc4ccccc4oc3=O)cs2)c1 | inactive
O=C(COc1ccc(F)cc1Cl)NC1CCCCCC1 | inactive
Cc1cc(C)cc(-n2c(SCC(N)=O)nc3c(oc4ccccc43)c2=O)c1 | 22.4 µM (active)
Cc1cccc(NC(=O)CSc2nc3ccc(NC(=O)c4ccco4)cc3s2)c1 | 39.8 µM (active)
CCN1CCCC1CNC(=O)c1ccc2c(c1)NC(=O)/C(=C\c1ccc(C)cc1)S2 (centres undefined) | 35.5 µM (active)
Cc1cc(C)c2cc3c(N)c(C(=O)N4CCc5ccccc5C4)sc3nc2c1 | inactive
CC(C)C(C)(C#N)NC(=O)CSc1nnc(C(F)(F)F)n1C (centres undefined) | inactive
Cc1ccc2nc3c(cc(C(=O)NC4CCS(=O)(=O)C4)n3Cc3ccccc3)c(=O)n2c1 (centres undefined) | inactive
Cc1cccc(C)c1N(CC(=O)NCc1ccc(F)cc1)C(=O)c1csnn1 | inactive
CCOc1ccc(S(=O)(=O)NCC(c2ccc3c(c2)OCO3)N2CCN(C)CC2)cc1 (centres undefined) | inactive
Cc1ccc(NC(=O)CSc2nc3nc(O)cc(O)c3s2)c(Br)c1 | inactive
Cc1ccccc1Cn1c(CN2CCC(C(=O)NCc3cccnc3)CC2)cc2ccccc21 | 31.6 µM (active)
CCN(CC)S(=O)(=O)c1ccc(N2CCCC2)c(NC(=O)Cc2cc(OC)c(OC)c(OC)c2)c1 | inactive
O=C(N/N=C/c1c(O)ccc2ccccc12)c1[nH]ncc1Br | inactive
O=C(C[C@H]1C[C@H](C(=O)N2CCCCC2)[C@@]2(CCc3ccccc3)c3[nH]c4ccc(Cl)cc4c3CCN2C1=O)NCCCn1ccnc1 | 28.2 µM (active)
COc1ccccc1Sc1ccccc1/C=N/NC(N)=O | 39.8 µM (active)
O=C(Nc1cc[n+](-c2nc3ccccc3nc2[N-]S(=O)(=O)c2ccccc2)cc1)c1cccs1 | inactive
COc1cc(/C=C2/SC(=S)N(c3c(C)n(C)n(-c4ccccc4)c3=O)C2=O)ccc1O | 31.6 µM (active)
CCN1CCN(c2nc(NCCO)c3ccccc3n2)CC1 | inactive
COCCOC(=O)c1c(N)n(CCCN2CCOCC2)c2nc3ccccc3nc12 | inactive

SMILES | Potency
CCn1nc(NC(=O)C2CCCO2)c2cc3cccc(C)c3nc21 (centres undefined) | inactive
Cc1ccc(S(=O)(=O)Nc2ccccc2/C=N/c2nc3ccccc3n2C)cc1 | inactive
CCOC(=O)CN1C(=O)S/C(=C\c2ccc3c(c2)OCO3)C1=O | inactive
Cc1ccc(C2OC34CCCCCC3C(C#N)(C(=N)O4)C2(C#N)C#N)cc1 (centres undefined) | inactive
Nc1cc(Cl)nc(N/N=C/c2c(O)ccc3ccccc23)n1 | inactive
O=C(Nc1ccc(F)cc1)c1cccnc1NCCc1ccccc1 | inactive
COc1ccc2cc(CNCCOCCOCCNCc3ccc4cc(OC)ccc4c3)ccc2c1 | 29.9 µM (active)
COc1ccccc1-c1cc(C(=O)Nc2cc(C)n(Cc3ccc(Cl)cc3)n2)no1 | 28.2 µM (active)
Fc1cccc(Cc2c(-c3ccco3)nc3ccc(Cl)cn23)c1 | 39.8 µM (active)
Cn1c(N)c(C(=O)COC(=O)CC(NC(=O)c2ccccc2Cl)c2ccccc2)c(=O)n(C)c1=O (centres undefined) | inactive
CCC(C(=O)NCCc1ccccc1)c1ccccc1 (centres undefined) | inactive
CCOC(=O)c1cc2c(=O)n3ccccc3nc2n(Cc2ccco2)/c1=N/C(=O)c1ccc(OC)cc1OC | inactive
CCCCCCCCOC(=O)c1cc([N+](=O)[O-])c(Sc2[nH]cnc3ncnc2-3)c([N+](=O)[O-])c1 | 22.4 µM (active)
Cc1ccc(-c2nc3ccccc3c(=O)o2)cc1 | inactive
O=C(Nc1ccc(S(=O)(=O)Nc2cnc3ccccc3n2)cc1)c1ccc([N+](=O)[O-])cc1Cl | inactive
CCC(NC(=O)Nc1nnc(C(F)(F)F)s1)(C(F)(F)F)C(F)(F)F | 31.6 µM (active)
CN(C)S(=O)(=O)c1ccc(Cl)c(C(=O)Nc2cccc([N+](=O)[O-])c2)c1 | inactive
CCn1nc(NC(=O)C(C)(C)C)c2cc3cccc(C)c3nc21 | inactive
CN1CCN(C(=O)/C=C/c2ccc([N+](=O)[O-])o2)CC1 | 8.91 µM (active)
COc1ccc(CCn2c(=S)[nH]c3cc(C(=O)N4CCOCC4)ccc3c2=O)cc1OC | inactive
Nc1nc2nccc(-c3cccnc3)n2n1 | inactive
CCCCCCc1cc2cc(S(=O)(=O)c3ccc(F)cc3)c(=O)oc2cc1O | inactive

SMILES | Potency
COc1ccc(-c2cc(Cl)cc3c(=O)c4ccccc4n(C)c23)cc1F | inactive
CCCNC(=O)c1nnsc1[S+]([O-])c1ccc(Cl)cc1 (centres undefined) | 6.7 µM (active)
COc1ccc2nc(N3CCC(C)CC3)c(C#N)cc2c1 | inactive
S=C(Nc1ccccc1Cl)N1CCCC(c2ccccc2)=N1 | inactive
COCCCNC(=O)/C(C#N)=C/c1c(N2CCN(C)CC2)nc2ccccn2c1=O | inactive
O=C(Cc1cccs1)N1CCN(S(=O)(=O)c2ccc(Cl)c(C(F)(F)F)c2)CC1 | inactive
COc1ccccc1CC(=O)NC(=O)c1ccccc1O | inactive
O=[N+]([O-])c1cccc(C2CC(c3ccccc3)=NN2c2ccccc2)c1 (centres undefined) | inactive
CCOC(=O)C1(CC2CCCCO2)CCN(S(=O)(=O)c2ccc(OC)cc2)CC1 (centres undefined) | inactive
C=CC[C@H](CC(=O)N(CCO)Cc1ccccc1)C(=O)N[C@@H](COC(=O)[C@@H](CC=C)Cc1ccc(F)cc1)Cc1ccccc1 | 28.2 µM (active)
COc1ccc2nc(N3CCCC(O)C3)c(C#N)cc2c1 (centres undefined) | inactive
O=C(O)CCSc1nnc(CNc2ccc(Cl)cc2)n1Cc1ccccc1 | inactive
CCn1c(/C=C/c2c[nH]c3ccccc23)nc2ccccc2c1=O | inactive
CC(=O)Nc1ccc(NC(=O)C(C)OC(=O)c2ccccc2C(=O)c2ccc(Cl)c([N+](=O)[O-])c2)cc1 (centres undefined) | 39.8 µM (active)
O=C(CCC1CCCC1)NNC(=O)c1ccc(F)cc1 | inactive
O=C(CC(=O)c1c(F)cccc1Cl)c1ccccc1O | inactive
O=c1c2ccccc2c(-c2ccc(F)cc2)nn1-c1ccc(C(F)(F)F)cc1 | inactive
CC1C/C(=C/c2ccccn2)C(=O)/C(=C/c2ccccn2)C1 (centres undefined) | 11.9 µM (active)
Cc1ccc(CN2CCSCC2)cc1 | inactive
N#CC1(Nc2cccc(Br)c2)C(=O)Nc2ccccc21 (centres undefined) | inactive
